The supplement of paper PMC6555819

System: PPARg homodimer (NR concentration 180 nM)
Experiment: PBM binding z-score (relative to random genomic background probes); higher = stronger binding; sequences stand for … in GC…GCGATTGACAGCGTAGAATGAAGG
How it was run: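 Probes were double-stranded and carried 34-nt variable regions with direct-repeat seeds, single-nucleotide variants, half-site ablations and random human genomic background sequences, printed on custom Agilent 4×180K protein-binding microarrays. Arrays were incubated 1 h with ligand-free nuclear receptor dimers in PBS pH 7.4, 2% milk, 0.02% Triton X-100, 1 mM DTT, 0.2 mg/mL BSA and 0.4 mg/ml salmon testes DNA. Antibodies against each partner (one per run) detected binding, and scanned fluorescence was regression-normalized. Binding z-scores use the random background probes as reference.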

Sequence | PBM binding z-score
TAGACTAGGTCATTCAGGGGCCAGTATAGAAAGC | 2.65
TGTGCTAGGTCAGTTGGTCAGCTAACGAGCTGCC | 0.18
TTACCACGGTGAAGGTCGTTGATCCCTCTGTAGA | 0.191
TTACCAAGGTGAGCTGAGGTCGTTCATCCAACTC | -0.159
ATCGGAAGGTCGACGAGGTGAGTATACACCGTTT | 0.248
CCAGACAGGTGAAAGGTAACTTAGTCTGGTACGC | 0.712
AGTCAAAGTTCAGGGCGAGGTAACGTAAAGCACG | 2.91
TCTGGTTGGTCACGGAGGTCACACACGACGGGTA | 4.27
TTACCAAGGTTAAGGTCGTTGATCCCTCTGTAGA | 1.05
CCTCGGAGGACAAGAGGAGGTCAGAGCTGCCAGA | 0.986
GCTTACGGGTCAAAGGATATAGCATGAATAGAAT | 1.09
CGTCCAAGGTAAAAGGTCAGTGAAGAGATGACGG | 2.6
CGTCCAAGGTCAGGGTCAGTGAAAGAGACTCGAA | 2.66
ATCTCTAGGTAAAGTTCGGTGAAAGATCGATAGA | 0.996
CAAACTAGGTCGAGGTCAAAGTCGGTTTGTGCCA | 1.85
CCTAACGGGTCACGAGGTTATAGCACGACGAGCG | 2.3
CAAACTAGGTCACGAAAGGCCAAAGTCGAATGAC | 2.99
CGTGCAAGGTCAATGCTAGGTCAGTGAAAGCATT | 3.59
CCTACTGGGCCATTCAGAGGTCATTGAGCATATG | 2.75
ATACCAAGGTGATGGTGAGGTCGTTGATACTAAC | 1.2
CCTTACGGGTCACGAGGTTACAGCACGACGAGCG | 5.5
GATACAGGGTCAGCTAGAGGCCAGAGTATGGAAA | 3.5
